Our source for the growth values is PubChem BioAssay (NCI).

Among the test systems are RPMI-8226 leukemia; OVCAR-8 ovarian; OVCAR-5 ovarian; OVCAR-4 ovarian; SK-OV-3 ovarian; IGROV1 ovarian; OVCAR-3 ovarian; HS 578T breast; NCI/ADR-RES ovarian; T-47D breast.
What all share (test): NCI-60 one-dose screen, 48 h (100 = growth as untreated, 0 = no growth, -100 = all killed)
Conditions in all cases: 10 µM unless noted

Compounds without any hit were thinned out: in the full panel of roughly 83,000, 20% have a hit.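 Step 1: grow cells in 96-well plates. Step 2: add test compound at a single concentration. Step 3: incubate 48 h. Step 4: record percent growth.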 A number with no mark means an inactive call. Activity calls are given as the source filed them. Rule for the calls: active = growth percent below 10; inactive = the rest.

With `Nc1ccn(C2O[C@H](CO)[C@@H](O)[C@H]2O)c(=O)n1` (stereo partly specified), the growth in the experiment on RPMI-8226 leukemia is 49.8%; with OVCAR-8 ovarian, 58.5%; in the experiment on OVCAR-5 ovarian, 104%; with OVCAR-4 ovarian, 72.3%; in the experiment with SK-OV-3 ovarian it was 90.2%; in the experiment with IGROV1 ovarian, 82.9%. Moreover, the values for the growth in the experiment with OVCAR-3 ovarian, in the experiment with HS 578T breast and in the experiment with NCI/ADR-RES ovarian were 88.7%, 106% and 70.1%, respectively.
For the compound `Cn1nc(C(F)(F)F)c(-c2ccc(Cl)c(C(F)(F)F)c2)c1-c1ccc(OCc2ccc(Cl)cc2)cc1O`, the growth in the experiment with RPMI-8226 leukemia was -17.9% (active); in the experiment with OVCAR-8 ovarian it was 7.41% (active); in the experiment with OVCAR-5 ovarian it was 53.4%; in the experiment on OVCAR-4 ovarian, 30.2%; in the experiment with SK-OV-3 ovarian, 20.6%; with IGROV1 ovarian, 38.9%. Also, the growth in the experiment with OVCAR-3 ovarian was 1.24% (active); in the experiment with HS 578T breast, 22.8%; in the experiment on NCI/ADR-RES ovarian, 8.38% (active); with T-47D breast, -0.38% (active).
Consider `COc1ccc(-n2c(C(O)c3ccccc3)nn(CN3CCOCC3)c2=S)cc1` (stereo unspecified), for which the growth in the experiment with RPMI-8226 leukemia is 88.9%; with OVCAR-8 ovarian it was 107%; in the experiment on OVCAR-5 ovarian, 101%; with OVCAR-4 ovarian it was 96.1%; in the experiment on SK-OV-3 ovarian, 101%; in the experiment with IGROV1 ovarian it was 96.6%. The growth in the experiment with OVCAR-3 ovarian was 124%; in the experiment with HS 578T breast, 93.3%; in the experiment on NCI/ADR-RES ovarian, 107%; with T-47D breast, 90.4%.
Take `COc1cc2cc3c(=O)n4c(cc5cc(OC)ncc54)c(=O)n3c2cn1`: the growth with RPMI-8226 leukemia is 98%; with OVCAR-8 ovarian, 112%; in the experiment with OVCAR-5 ovarian it was 110%; with OVCAR-4 ovarian it was 114%; in the experiment on SK-OV-3 ovarian it was 113%; with IGROV1 ovarian it was 95.8%. In addition, the results for the growth in the experiment with OVCAR-3 ovarian, with HS 578T breast and with NCI/ADR-RES ovarian were 109%, 104% and 108%, respectively.
For `COc1ccc(Cn2c(Br)c3c(c2Br)-c2nc(NC(=O)c4ccc(OC)cc4)sc2CC3)cc1`, the growth was 71.8% with RPMI-8226 leukemia; 61.4% in the experiment on OVCAR-8 ovarian; 79.4% in the experiment with OVCAR-5 ovarian; 49.7% in the experiment with OVCAR-4 ovarian; 72.9% with SK-OV-3 ovarian; 38.2% with IGROV1 ovarian. Moreover, the growth with OVCAR-3 ovarian was 88.6%; with HS 578T breast it was 58.1%; in the experiment on NCI/ADR-RES ovarian it was 74.7%.
As for `CCC1=C[C@]2(C3CC(=O)N(c4ccccc4)C3=O)CC(C(C)(C)C)C[C@@H]2[C@@H]2C(=O)N(c3ccccc3)C(=O)[C@H]12` (stereo partly specified), the growth in the experiment on RPMI-8226 leukemia was 59.7%; in the experiment on OVCAR-8 ovarian, 85.5%; in the experiment on OVCAR-5 ovarian it was 88.7%; in the experiment with OVCAR-4 ovarian, 89.4%; in the experiment with SK-OV-3 ovarian it was 88.6%; in the experiment on IGROV1 ovarian, 90.8%. Further, the growth in the experiment with OVCAR-3 ovarian was 86%; in the experiment with HS 578T breast, 83%; in the experiment on NCI/ADR-RES ovarian, 91.3%; in the experiment on T-47D breast it was 70.5%.
On to `Nc1no[n+]([O-])c1-c1nnc2c(n1)-c1ccccc1C2=O`, for which the growth in the experiment with RPMI-8226 leukemia is 18.1%; in the experiment with OVCAR-8 ovarian, 65.7%; in the experiment with OVCAR-5 ovarian it was 83.9%; in the experiment with OVCAR-4 ovarian it was -97.5% (active); in the experiment with SK-OV-3 ovarian it was 111%; in the experiment with IGROV1 ovarian it was 82.6%. In addition, the growth with OVCAR-3 ovarian is -20.2% (active); in the experiment with HS 578T breast, 89%; with NCI/ADR-RES ovarian, 72.1%; in the experiment with T-47D breast it was 61%.
On to `OC(CNC1CCCCC1)Cn1c2ccc(I)cc2c2cc(I)ccc21` (stereo unspecified), for which the growth was 52.2% in the experiment on RPMI-8226 leukemia; 70.9% with OVCAR-8 ovarian; 82.9% in the experiment with OVCAR-5 ovarian; 77% with OVCAR-4 ovarian; 91.6% with SK-OV-3 ovarian; 70.8% in the experiment on IGROV1 ovarian. The growth in the experiment with OVCAR-3 ovarian is 65.7%; with HS 578T breast, 79.6%; with NCI/ADR-RES ovarian it was 62.8%.
Regarding `OC(c1ccccc1)c1nnc(SCc2ccccc2)n1Cc1ccccc1` (stereo unspecified), the growth is 72.5% in the experiment on RPMI-8226 leukemia; 98.8% in the experiment on OVCAR-8 ovarian; 92.8% in the experiment with OVCAR-5 ovarian; 81.6% in the experiment with OVCAR-4 ovarian; 90% in the experiment with SK-OV-3 ovarian; 93.7% in the experiment with IGROV1 ovarian. The values for the growth with OVCAR-3 ovarian, with HS 578T breast and with NCI/ADR-RES ovarian were 103%, 94% and 92.8%, respectively.
As for `O=c1oc2ccc(I)cc2c(=O)n1-c1ccc(Br)cc1F`, the growth in the experiment on RPMI-8226 leukemia was -26.2% (active); with OVCAR-8 ovarian it was 8.2% (active); with OVCAR-5 ovarian it was 20.7%; in the experiment on OVCAR-4 ovarian, 17.1%; in the experiment on SK-OV-3 ovarian it was -9.81% (active); with IGROV1 ovarian, 16.3%. Besides, the growth is 5.84% (active) in the experiment on OVCAR-3 ovarian, -4.87% (active) in the experiment on HS 578T breast and 7.59% (active) in the experiment on NCI/ADR-RES ovarian.
`C#CCn1cc(C=C2C(=O)N(C)C(=O)N(C)C2=O)c2cc(Cl)ccc21`: the growth in the experiment on RPMI-8226 leukemia was 105%; in the experiment with OVCAR-8 ovarian it was 107%; in the experiment on OVCAR-5 ovarian, 108%; in the experiment on OVCAR-4 ovarian it was 109%; with SK-OV-3 ovarian, 115%; with IGROV1 ovarian, 102%. The growth in the experiment on OVCAR-3 ovarian is 108%; with HS 578T breast, 91.4%; in the experiment with NCI/ADR-RES ovarian, 107%.
`COc1c2ccoc2c(/C=C/C=O)c2oc(-c3ccccc3)cc(=O)c12`: the growth is 28% with RPMI-8226 leukemia; 26.1% in the experiment with OVCAR-8 ovarian; 106% in the experiment on OVCAR-5 ovarian; 57.8% in the experiment on OVCAR-4 ovarian; 96.3% in the experiment on SK-OV-3 ovarian; 80.5% with IGROV1 ovarian. In addition, the growth was 57.7% in the experiment with OVCAR-3 ovarian, 74.8% in the experiment with HS 578T breast, 32.4% in the experiment with NCI/ADR-RES ovarian and 47% with T-47D breast.
Regarding `O=S(=O)(c1ccc(NC(=S)NC23CC4CC(CC(C4)C2)C3)cc1)N1CCCCC1`, the growth in the experiment with RPMI-8226 leukemia was -11.6% (active); in the experiment on OVCAR-8 ovarian it was 82.9%; in the experiment on OVCAR-5 ovarian, 94.4%; in the experiment with OVCAR-4 ovarian, 86.4%; in the experiment with SK-OV-3 ovarian, 106%; in the experiment on IGROV1 ovarian, 94.3%. For the same compound, the growth with OVCAR-3 ovarian was 5.73% (active); with HS 578T breast it was 88.8%; with NCI/ADR-RES ovarian it was 88.2%; in the experiment with T-47D breast, 90.5%.
Consider `CCCCCCc1cc2cc(-c3nc4ccccc4[nH]3)c(=Nc3ccccc3C)oc2cc1O`, for which the growth in the experiment with RPMI-8226 leukemia was -20.2% (active); in the experiment on OVCAR-8 ovarian, 55.8%; in the experiment on OVCAR-5 ovarian, 57.7%; in the experiment on OVCAR-4 ovarian, 39.4%; in the experiment on SK-OV-3 ovarian, 67%; with IGROV1 ovarian, 39.5%. In addition, the growth is 41.9% in the experiment on OVCAR-3 ovarian, 68.8% in the experiment with HS 578T breast and 49.9% in the experiment on NCI/ADR-RES ovarian.
`COc1ccc(-c2nsc3c2NC(=O)CC3c2ccsc2)cc1` (stereo unspecified): the growth in the experiment with RPMI-8226 leukemia was 21.5%; in the experiment on OVCAR-8 ovarian it was 30.7%; in the experiment with OVCAR-5 ovarian, 33%; in the experiment on OVCAR-4 ovarian, 31.1%; in the experiment on SK-OV-3 ovarian, -4.77% (active); in the experiment on IGROV1 ovarian, 15.7%. For the same compound, the growth with OVCAR-3 ovarian was -39.3% (active); in the experiment on HS 578T breast, 32.5%; in the experiment with NCI/ADR-RES ovarian it was 22.2%.
